Sampled rows, rich in hits. Any-hit rate of the full collection: about 8.3%.
HCMV antiviral – human cytomegalovirus inhibition; activity change, negative = inhibition, % at 57.5 µM; HFF cells, HCMV-luciferase reporter, 72 h; active compounds read low; 4.5% of 410,000 active; in the data active = activity change below about -60%; inconclusive = no clear call, values can overlap the other calls; inactive = above about -39%
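Luciferase read-out from HCMV-luciferase-infected HFFs (MOI 1 PFU/cell) 72 h post infection at 37C; compounds added after 16 h cell attachment; activity normalized between buffer-only basal and Salinomycin (10uM) inhibitor controls.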
HCV inhibitor – blocks hepatitis C virus. Huh7.5.1 HCVcc-Cre infection, luciferase reporter, 44 h. Potency, µM (top dose mostly 41.8 µM), without a hit: at the top dose activity change, negative = inhibition, actives largely listed as inhibitors. 3.4% of 340,000 active; also: potency is read from the fitted curve at half-maximal effect
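1,000 cells/well; 4 h culture; + compound; + HCVcc-Cre (~0.5 moi); 44 h; luciferase substrate, RT 15 min; read 15 sec.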
FMDV inh – foot and mouth disease virus antiviral activity; 1.2% of 410,000 active; FMDV antiviral cell-based qHTS; Potency, µM (titrated, usually from 57.9 µM), inactives show at the top dose activity change, negative = inhibition, usual class: inhibitors; AID 1159524; calls by dose curve; tested in HEK293T cells; also: read-out not given here; potency is read from the fitted curve at half-maximal effect; nearly all actives have a fitted effect of over 45% in size
Giardia FBPA inh – Giardia lamblia aldolase inhibition; 0.71% of 290,000 active; A8B2U2; purified Giardia FBPA; Potency, µM (series often up to 59.6 µM), for inactives: top-dose activity, negative = inhibition, most hits filed as inhibitors; also: potency is read from the fitted curve at half-maximal effect; nearly all actives have a fitted effect of over 55% in size
Target sequence (A8B2U2 whole entry, looked up): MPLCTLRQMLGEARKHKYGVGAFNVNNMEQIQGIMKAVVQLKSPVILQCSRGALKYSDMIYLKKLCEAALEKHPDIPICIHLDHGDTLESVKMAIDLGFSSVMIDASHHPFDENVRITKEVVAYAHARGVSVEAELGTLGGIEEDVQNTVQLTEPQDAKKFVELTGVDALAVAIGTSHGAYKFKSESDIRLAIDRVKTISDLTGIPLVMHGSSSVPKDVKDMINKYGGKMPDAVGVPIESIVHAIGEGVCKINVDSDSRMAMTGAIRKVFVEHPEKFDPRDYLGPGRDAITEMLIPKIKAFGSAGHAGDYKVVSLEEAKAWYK
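Giardia FBPA (40 nM reagent) was preincubated 10 min at RT with compound (up to 57.5 uM final), then substrate plus GAPDH/TPI/NAD/arsenate coupling system with diaphorase/resazurin was added; resorufin fluorescence (525/598 nm) was read after 20 min.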
MARV entry inh – Marburg virus entry inhibition. Marburg virus pseudotyped entry inhibition, cell reporter. Potency, µM (series often up to 37.8 µM), for the others: top-dose activity change, negative = inhibition, usual class: inhibitors. 1.8% of 300,000 active. AID 540276; calls by dose curve; tested in HEK293 cells; also: potency is read from the fitted curve at half-maximal effect
Lassa entry inh – inhibitors of Lassa virus binding or cell entry | Potency, µM (doses to about 37.9 µM), for the others: at the top dose activity change, negative = inhibition, hits mostly inhibitors | 1.2% of 300,000 active | Lassa virus pseudotype entry inhibition, cell reporter | AID 540256; calls by dose curve; tested in HEK293 cells; also: potency is read from the fitted curve at half-maximal effect; nearly all actives have a fitted effect of over 50% in size
* = called active by the depositor; ? = inconclusive; . = not tested or not shown; [ ] = remark or other dose. Unless noted, calls follow the shape of the dose curve; as a rule, active = well fitted curve in the direction sought with a large enough effect; inconclusive = small, poorly fitted or top-dose-only effect, or another doubt; inactive = no such curve, though single readings can be large; an effect the other way counts as inactive or inconclusive. % is scaled to controls: 0 for no effect and ±100 for the full control effect.

SMILES	HCMV antiviral	HCV inhibitor	FMDV inh	Giardia FBPA inh	MARV entry inh	Lassa entry inh
Cc1ccc(C(=O)CSc2nnnn2C(C)C)c(C)c1	?	6%	14µM*	-3%	5.6µM*	7.1µM*
C=CCC[C@@H](Cc1ccc(F)cc1)C(=O)OCCNC(=O)[C@@H](CC=C)CC(=O)N(CCO)Cc1ccccc1	-1	10µM*	-8%	.	.	.
Cc1ccc2nc(COc3cccc(NC(=O)COc4ccc(F)cc4)c3)cc(=O)n2c1	23	.	-11%	.	.	?
Cc1ccc(-c2csc(=Nc3ccccc3)n2CCCO)cc1	-24	.	32µM*	.	-4%[46.1 µM]	-8%[46.1 µM]
COc1ccc(OC)c(C2NC(=S)NC(C)=C2C(=O)Nc2ccccn2)c1 (stereo unspecified)	-99*	20%	-10%	0%	30%[46.1 µM]	9%
COc1cc(OC)c(NC(=O)c2c(C)nn(-c3ccc(C)cc3)c2-n2cccc2)cc1Cl	-9	.	-22%	.	.	-2%[46.1 µM]
Cc1ccc(-n2cccn2)c(CN2CCC(CO)(CCc3ccccc3)CC2)c1	-26	2%	-5%	2%	8.9µM*	-5%
CCOC(=O)c1c(NC(=O)Cc2cccs2)sc(C(=O)NC2CCCC2)c1C	6	-9%	5%	1%	1%	-22%
CCCCOc1ccc(C(C)NC(=O)c2cccc(Nc3nc4ccccc4n4nnnc34)c2)cc1 (stereo unspecified)	-98*	.	-18%	.	.	0%[46.1 µM]
COc1ccc(CCNC(=O)c2cccc(S(=O)(=O)NC(C)c3ccccc3)c2)cc1 (stereo unspecified)	-11	?	-6%	.	.	.
CCCS(=O)(=O)c1ncc(Cl)c(C(=O)Nc2c(C(=O)Nc3ccccc3)oc3ccccc23)n1	-31	.	?	.	-15%[46.1 µM]	?
CCCCC1=CC2=C(OC(C)=O)C(=O)C(C)(OC(=O)C3CCCC3)C(=O)C2=CO1 (stereo unspecified)	.	.	.	-22%	.	.
COC(=O)COc1c(Cl)cc(Cl)c2ccc(C)nc12	9	5%	-13%	2%	12%[46.1 µM]	-2%[46.1 µM]
CN(C)c1ccc(C=c2c3ccccc3n3c2cc(-c2ccc(Cl)cc2)[n+]3C)cc1	-99*	?	?	.	?	?
CON(C)C(=O)Nc1ccc(Br)c(Cl)c1	.	.	.	-6%	.	.
Cc1ccc(NC(=O)COc2cccc(-n3cnnn3)c2)cc1S(=O)(=O)N1CCOCC1	-37	11µM*	-47%	.	.	.
O=S(=O)(NCC(Nc1ccc(Cl)cc1)c1ccccc1)c1ccc(Cl)cc1 (stereo unspecified)	?	?	-3%	-7%	?	?
CC(=O)Nc1ccc(OCC(O)Cn2c3ccccc3c3ccccc32)c(C)c1 (stereo unspecified)	-61*	?	22µM*	-13%	-13%	?
COc1ccccc1C=NN=Cc1ccccc1O	84	2%	17%	.	?	?
CCn1c(C)[n+](Cc2ccccc2)c2ccc(Cl)cc21	-67*	7%	-27%	3%	-21%[46.1 µM]	.
NC(N)=Nc1ccc(Cl)cc1	.	.	-20%	0%	.	.
COc1cccc(-n2c(-c3ccco3)nc3c(cnn3-c3ccc(Cl)cc3)c2=O)c1	-67*	.	?	.	-28%[46.1 µM]	?
O=C(NCCc1nnc2n1CCN(Cc1c(F)cccc1F)CC2)c1ccc(F)cc1	.	.	-2%	.	.	.
Cc1ccc[n+](CC(=O)c2cc3ccccc3oc2=O)c1	2	10%	.	-2%	7%	12%
Nc1nc(Cl)c(C=O)c(N2CCCCC2)n1	?	10µM*	-17%	-7%	-1%[46.1 µM]	?
SMILES	HCMV antiviral	HCV inhibitor	FMDV inh	Giardia FBPA inh	MARV entry inh	Lassa entry inh
CC(=O)OCC1OC(C#Cc2ccccc2)C=CC1OC(C)=O (stereo unspecified)	.	.	.	-3%[12.9 µM]	.	.
COc1ccc(O)c(/C=N/NC(=O)c2ccc(OCc3cccc(Br)c3)cc2)c1	-97*	2.8µM*	-21%	4%	?	?
COc1ccc(-c2nc(SCC(=O)Nc3ccc4c(c3)OCO4)c(-c3ccc(OC)cc3)[nH]2)cc1	-90*	.	-7%	.	7%[46.1 µM]	0%[46.1 µM]
O=C(CCS(=O)(=O)c1ccccc1)Nc1ccccn1	-24	22%	4%	10%	8%[46.1 µM]	?
Cc1sc2ncnc(NCCc3ccc(S(N)(=O)=O)cc3)c2c1C	-76*	1µM*	11µM*	8%	?	?
O=C1OC(c2cc(I)c(O)c(I)c2)(c2cc(I)c(O)c(I)c2)c2ccccc21	3	.	.	-11%	.	.
Cc1ccc(C2CC(=O)Oc3cc(C)c(Cl)cc32)cc1 (stereo unspecified)	.	.	.	4%[89.2 µM]	.	.
COc1cc(Br)cc(/C=N/NC(=O)Cc2ccccc2)c1O	-20	13µM*	37%	.	-18%	13µM*
O=C(O)c1cccc(C(=O)O)c1S(=O)Cc1ccccc1 (stereo unspecified)	-66*	.	.	.	.	.
Cc1n[nH]c(C)c1S(=O)(=O)N(CC(=O)Nc1ccc(C(F)(F)F)cc1)c1ccc(C(C)C)cc1	-96*	.	-27%	.	?	-6%[46.1 µM]
Cc1ccccc1OC[C@H](O)CO	.	.	.	1%[21.7 µM]	.	.
COc1ccc(-c2nc(NC(=O)c3ccc(OCC(=O)Nc4ccc(F)cc4)c(OC)c3)sc2C)cc1	23	?	18µM*	1%	?	?
COc1ccccc1NS(=O)(=O)c1cccc(C(=O)NC2CCN(Cc3ccccc3)CC2)c1	.	?	?	.	?	-28%
O=C(c1ccoc1)N1CCN(c2cc(-c3ccco3)nc3cc(-c4ccccc4)nn23)CC1	-73*	.	?	.	.	.
Cc1csc(Nc2cccc3ccccc23)n1	-28	-4%	22%	-26%	?	4%
Oc1cccc(/C=N/Nc2cccc3cccnc23)c1	15	?	-48%	-14%	?	?
O=C(CCCN1C(=O)/C(=C/c2ccccc2Cl)SC1=S)NNC(=O)c1cccnc1	-36	-9%	?	5%	.	.
C#CC[N+](C)(C)CC#Cc1ccc(Cl)cc1	-94*	-20%	-2%	4%	-3%[46.1 µM]	-14%
Cc1ncc2c(c1CNC(=O)c1ccc3c(c1)OCO3)CCN(C(=O)c1cn3ccccc3n1)C2	.	.	-1%	.	.	.
CCOn1c(=O)c(-c2ccc(C)cc2)[n+]([O-])c2ccccc21	-60*	5%	1%	11%	.	.
N=c1c(C(=O)NCCc2ccccc2)cc2c(=O)n3ccccc3nc2n1Cc1ccco1	?	?	-26%	7%	?	?
CC(=O)Nc1ccc(S(=O)(=O)N2CCCCC2c2cccnc2)cc1 (stereo unspecified)	-15	3%	-21%	0%	8%	-2%

Screening data from PubChem.
